From PubChem BioAssay (EPA / NIEHS)
Some structures have more than one record in an assay (separate samples or runs), and their calls can disagree. Calls of active or inactive are those of the source. How the source made its calls: active means hit-call score of the fitted dose curve at least 0.9, where 1 is the maximum; inactive means score below 0.9.

Tests used:
[1] = ATG_ISRE_CIS: Attagene CIS-FACTORIAL HepG2 Assay for human Interferon Regulatory Factor 1 (IRF1) binding to an Interferon-Stimulated Response Element (ISRE) (AID 2282948); conditions: HepG2 ISRE cis-reporter (Attagene), mRNA transcription readout; actives raise or lower the signal
Summary of the method: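 Endogenous transcription factor activity read as reporter transcript abundance via RT-PCR and capillary electrophoresis. HepG2 cells transiently transfected, 24 h chemical exposure. Gain or loss fitted against DMSO baseline.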

[2] = ATG_M_32_CIS: Attagene CIS-FACTORIAL HepG2 Assay for M32 Transcription Factor (Internal Marker) (AID 2282949); conditions: HepG2 Attagene cis-factorial M32 reporter, mRNA; actives raise or lower the signal;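 further: background control marker of the multiplexed CIS panel rather than a real target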
Summary of the method: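 Transient MRTU transfection of HepG2; 24 h compound treatment; TriZol RNA, oligo(dT) RT, reporter PCR, 6-FAM primer extension, HpaI cut, CE. Gain/loss of signal vs DMSO.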

[3] = ATG_M_06_CIS: Attagene CIS-FACTORIAL HepG2 Assay for M06 Transcription Factor (Internal Marker) (AID 2282950); conditions: HepG2 Attagene CIS-FACTORIAL M06 internal marker reporter; actives raise or lower the signal
Summary of the method: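 HepG2 liver cells, 24 h exposure. Reporter transcripts from transfected cis-element constructs quantified by RT-PCR/capillary electrophoresis fluorescence. Bidirectional curve fit against DMSO.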

[4] = molecular target: Hypoxia-inducible factor 1-alpha (Homo sapiens) (UniProt Q16665); experiment: ATG_HIF1a_CIS: Attagene CIS-FACTORIAL HepG2 Assay for human Hypoxia Inducible Factor 1 (HIF1A) (AID 2282951); conditions: HepG2 Attagene cis-factorial HIF1a reporter transcription; actives raise or lower the signal
Summary of the method: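 Activity is fitted in both directions relative to DMSO. Reporter transcripts are read by RT-PCR, fluorescent primer extension and capillary electrophoresis after 24 h chemical treatment. The cells are HepG2 carrying transiently transfected cis-element-driven reporter units responding to endogenous factors.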

[5] = molecular target: Hepatocyte nuclear factor 6 (Homo sapiens) (UniProt Q9UBC0); experiment: ATG_HNF6_CIS: Attagene CIS-FACTORIAL HepG2 Assay for human Hepatocyte Nuclear Factor 6 (HNF6) (AID 2282952); conditions: HepG2 Attagene cis-factorial HNF6 reporter transcription; actives raise or lower the signal
Summary of the method: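 First, HepG2 cells were transfected with the multiplexed cis reporter library and dosed with chemical for 24 h. Next, RNA was reverse-transcribed, PCR-amplified and fluorescently labelled. Finally, HpaI-digested fragments were read by capillary electrophoresis.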

[6] = molecular target: Heat shock factor protein 1 (Homo sapiens) (UniProt Q00613); experiment: ATG_HSE_CIS: Attagene CIS-FACTORIAL HepG2 Assay for human Heat Shock Transcription Factor 1 (HSE) (AID 2282953); conditions: HepG2 HSE cis-reporter, Attagene RNA transcription; actives raise or lower the signal
Summary of the method: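 Endogenous transcription factor activity captured via cis-promoter reporter units transfected into HepG2; treatment lasted 24 h. Fluorescence intensity of reporter fragments analysed with bidirectional curve fitting, DMSO baseline.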

[7] = ATG_MRE_CIS: Attagene CIS-FACTORIAL HepG2 Assay for human Metal Responsive Element (MRE) (AID 2282954); conditions: HepG2 MRE cis-reporter transcription, Attagene multiplex; actives raise or lower the signal
Summary of the method: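 RT-PCR/capillary electrophoresis readout of reporter mRNA, 24 h post-dosing, in HepG2 cells transfected with multiplexed cis-regulated reporter constructs. Gain or loss of signal fitted bidirectionally against DMSO baseline.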

[8] = ATG_PBREM_CIS: Attagene CIS-FACTORIAL HepG2 Assay for human Phenobarbital-responsive Enhancer Module (PBREM) (AID 2282955); conditions: HepG2 PBREM cis-reporter, Attagene multiplexed transcription; actives raise or lower the signal
Summary of the method: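 Endogenous transcription factor activity was read from reporter transcripts in transiently transfected human HepG2 liver cells after 24 h dosing. RT-PCR products were fluorescently labelled, HpaI-cut and sized by capillary electrophoresis; activity fitted bidirectionally against DMSO baseline.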

[9] = ATG_PXRE_CIS: Attagene CIS-FACTORIAL HepG2 Assay for human Pregnane X Receptor Element (PXRE) (AID 2282957); conditions: HepG2 Attagene CIS-FACTORIAL PXRE reporter, mRNA; actives raise or lower the signal
Summary of the method: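 After a 24 h chemical incubation, total RNA from transfected HepG2 cells was reverse-transcribed and reporter cDNA amplified, FAM-labeled, HpaI-digested and sized by capillary electrophoresis. DMSO served as baseline for bidirectional curve fitting.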

[10] = molecular target: Paired box protein Pax-6 (Homo sapiens) (UniProt P26367); experiment: ATG_Pax6_CIS: Attagene CIS-FACTORIAL HepG2 Assay for human Paired Box 6 (PAX6) (AID 2282956); conditions: HepG2 CIS-FACTORIAL PAX6 reporter transcription, RNA readout; actives raise or lower the signal
Summary of the method: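 Read-out is reporter transcript level, measured by RT-PCR with fluorescent primer extension and capillary electrophoresis after 24 h dosing of transfected HepG2 cells. Activity in either direction fitted relative to DMSO control.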

Measured: AC50

Heat shock factor protein 1 (Homo sapiens), sequence (Q00613 whole entry, looked up, the tested form may be a part): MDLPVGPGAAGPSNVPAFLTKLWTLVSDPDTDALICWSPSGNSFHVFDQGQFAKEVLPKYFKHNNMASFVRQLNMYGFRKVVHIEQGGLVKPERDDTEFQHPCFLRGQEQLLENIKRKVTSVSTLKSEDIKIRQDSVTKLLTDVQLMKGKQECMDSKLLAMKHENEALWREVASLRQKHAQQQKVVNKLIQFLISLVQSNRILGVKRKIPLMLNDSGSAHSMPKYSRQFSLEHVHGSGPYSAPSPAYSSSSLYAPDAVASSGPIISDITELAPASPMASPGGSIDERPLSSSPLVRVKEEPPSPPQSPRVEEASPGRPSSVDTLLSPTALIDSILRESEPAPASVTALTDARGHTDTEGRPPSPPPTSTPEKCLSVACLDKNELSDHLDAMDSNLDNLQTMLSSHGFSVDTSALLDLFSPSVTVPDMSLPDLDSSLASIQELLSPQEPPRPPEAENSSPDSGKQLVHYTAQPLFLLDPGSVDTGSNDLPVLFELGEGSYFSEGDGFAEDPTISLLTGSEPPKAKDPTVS
Hepatocyte nuclear factor 6 (Homo sapiens), sequence (Q9UBC0 whole entry, looked up, the tested form may be a part): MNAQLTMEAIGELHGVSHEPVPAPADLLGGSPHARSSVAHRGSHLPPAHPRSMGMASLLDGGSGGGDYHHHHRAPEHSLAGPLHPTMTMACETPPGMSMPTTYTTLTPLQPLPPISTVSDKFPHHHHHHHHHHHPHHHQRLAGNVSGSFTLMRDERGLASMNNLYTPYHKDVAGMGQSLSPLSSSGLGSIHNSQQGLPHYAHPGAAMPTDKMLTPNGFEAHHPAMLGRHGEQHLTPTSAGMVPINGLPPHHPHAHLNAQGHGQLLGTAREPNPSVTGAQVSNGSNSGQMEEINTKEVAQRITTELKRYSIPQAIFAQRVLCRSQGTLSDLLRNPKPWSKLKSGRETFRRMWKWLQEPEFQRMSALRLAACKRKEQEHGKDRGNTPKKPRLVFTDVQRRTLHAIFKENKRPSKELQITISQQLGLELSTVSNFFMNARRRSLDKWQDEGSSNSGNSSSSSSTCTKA
Paired box protein Pax-6 (Homo sapiens), sequence (P26367 whole entry, looked up): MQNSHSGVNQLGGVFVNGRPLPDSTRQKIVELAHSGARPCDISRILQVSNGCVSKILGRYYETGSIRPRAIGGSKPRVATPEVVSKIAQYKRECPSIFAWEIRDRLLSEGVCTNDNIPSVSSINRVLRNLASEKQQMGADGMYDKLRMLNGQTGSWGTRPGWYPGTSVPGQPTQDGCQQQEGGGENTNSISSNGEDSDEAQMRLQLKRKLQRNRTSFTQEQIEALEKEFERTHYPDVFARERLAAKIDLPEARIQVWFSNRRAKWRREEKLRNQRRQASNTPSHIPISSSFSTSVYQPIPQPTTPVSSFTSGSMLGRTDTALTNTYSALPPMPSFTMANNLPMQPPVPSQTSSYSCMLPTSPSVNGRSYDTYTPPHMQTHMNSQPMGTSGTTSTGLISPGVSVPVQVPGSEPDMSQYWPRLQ
Hypoxia-inducible factor 1-alpha (Homo sapiens), sequence (Q16665 whole entry, looked up): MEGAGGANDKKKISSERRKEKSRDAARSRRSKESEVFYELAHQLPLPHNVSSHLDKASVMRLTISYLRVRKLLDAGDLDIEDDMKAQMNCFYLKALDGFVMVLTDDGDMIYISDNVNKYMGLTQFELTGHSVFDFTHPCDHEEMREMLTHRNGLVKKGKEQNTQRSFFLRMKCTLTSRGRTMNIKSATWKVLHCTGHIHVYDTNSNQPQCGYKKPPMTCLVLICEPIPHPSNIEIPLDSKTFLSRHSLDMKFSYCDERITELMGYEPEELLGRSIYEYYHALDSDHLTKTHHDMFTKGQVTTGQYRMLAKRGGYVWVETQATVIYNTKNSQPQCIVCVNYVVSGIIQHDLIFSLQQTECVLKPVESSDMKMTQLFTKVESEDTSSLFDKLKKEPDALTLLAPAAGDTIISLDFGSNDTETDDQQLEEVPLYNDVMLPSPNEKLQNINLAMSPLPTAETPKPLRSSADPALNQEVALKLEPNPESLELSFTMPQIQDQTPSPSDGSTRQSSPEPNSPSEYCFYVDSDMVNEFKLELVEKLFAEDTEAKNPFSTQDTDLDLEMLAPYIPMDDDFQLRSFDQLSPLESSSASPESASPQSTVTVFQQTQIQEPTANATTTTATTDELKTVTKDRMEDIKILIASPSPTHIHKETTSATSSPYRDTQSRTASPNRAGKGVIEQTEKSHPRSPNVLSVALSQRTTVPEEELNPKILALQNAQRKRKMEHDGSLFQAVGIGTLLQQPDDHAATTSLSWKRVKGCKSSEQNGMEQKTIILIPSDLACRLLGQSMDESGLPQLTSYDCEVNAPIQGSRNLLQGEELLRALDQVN

O=S(=O)(Oc1ccc(Cl)cc1)c1ccc(Cl)cc1
inactive: [1] | [2] | [3] | [4] | [5] | [6]
active: [7] 53.3 µM | [8] 10.8 µM | [9] 5.87 µM

O=C(Nc1ccc(Br)cc1)c1cc(Br)cc(Br)c1O
active: [6] 132 µM | [10] 93.2 µM | [9] 3.75 µM
inactive: [1] | [2] | [3] | [4] | [5]

C[N+](C)(C)Cc1ccccc1
inactive: [1] | [2] | [3] | [4] | [5] | [6] | [7] | [10] | [9]

O=C1C=CC(=O)c2ccccc21
inactive: [1] | [2] | [3] | [4] | [5] | [6] | [7] | [8] | [9]

Cc1cc(C)cc(C)c1
inactive: [1] | [2] | [3] | [4] | [5] | [7]

CCCCN(CCCC)C(=S)[S-].CCCCN(CCCC)C(=S)[S-].[Ni+2]
inactive: [1] | [2] | [3] | [4] | [5] | [6] | [7] | [10]
active: [9] 7.2 µM

BrCC(Br)c1ccccc1 (stereo unspecified)
inactive: [1] | [2] | [3] | [4] | [5] | [6] | [7] | [10]
active: [9] 27.3 µM

CCN(CC)C(=O)C(Cl)=C(C)OP(=O)(OC)OC
active: [9] 11.3 µM
inactive: [1] | [2] | [3] | [4] | [5] | [6] | [7] | [10]

CC(=O)CN(CC(C)=O)N=O
inactive: [1] | [2] | [3] | [4] | [5] | [6] | [7] | [10] | [9]

COC(F)(C(F)(F)C(F)(F)F)C(F)(C(F)(F)F)C(F)(F)F (stereo unspecified)
inactive: [1] | [2] | [3] | [4] | [5] | [6] | [7] | [8] | [9]

CCCCCCCCCCCCCl
inactive: [1] | [2] | [3] | [4] | [5] | [6] | [7] | [10] | [9]

CCOC(=O)Cc1ccccc1
inactive: [1] | [2] | [3] | [4] | [5] | [6] | [8] | [10] | [9]

Cc1ccc(CCl)cc1
inactive: [1] | [2] | [3] | [4] | [5] | [6] | [7] | [8] | [9]

CCCCN(CCCC)C(=S)S
inactive: [2] | [3]
active: [1] 126 µM | [4] 100 µM | [5] 100 µM | [6] 47.9 µM | [7] 112 µM | [10] 100 µM | [9] 25.1 µM

C=CCc1ccccc1O
active: [9] 29.3 µM
inactive: [1] | [2] | [3] | [4] | [5] | [6] | [7] | [10]

C=CC(F)(C(F)(F)F)C(F)(F)C(F)(F)F (stereo unspecified)
inactive: [1] | [2] | [3] | [4] | [5] | [6] | [8] | [9]

ClCCN1CCOCC1
inactive: [1] | [2] | [3] | [4] | [5] | [6] | [7] | [10] | [9]

c1ccc(-c2cccc(-c3ccccc3)c2)cc1
active: [9] 11.3 µM
inactive: [1] | [2] | [3] | [4] | [5] | [6] | [7] | [10]

COc1ccccc1N
active: [9] 59.1 µM
inactive: [1] | [2] | [3] | [4] | [5] | [6] | [7] | [10] | [9]

OCC(c1ccc(Cl)cc1)c1ccc(Cl)cc1
inactive: [2] | [3] | [10]
active: [1] 54.6 µM | [4] 55.3 µM | [5] 56.6 µM | [6] 52.8 µM | [7] 58.9 µM | [9] 8.73 µM

Nc1nc(=S)[nH][nH]1
inactive: [1] | [2] | [3] | [4] | [5] | [6] | [7] | [10] | [9]

CC(C)[C@H](C(=O)OC(C#N)c1cccc(Oc2ccccc2)c1)c1ccc(OC(F)F)cc1 (stereo partly specified)
inactive: [1] | [2] | [3] | [4] | [5] | [6] | [10]
active: [8] 1.18 µM | [9] 0.396 µM

CC(c1ccccc1)(c1ccc(O)cc1)c1ccc(O)cc1
inactive: [2] | [3] | [4] | [5]
active: [1] 19.3 µM | [6] 17.7 µM | [7] 16.3 µM | [10] 17.8 µM

Cc1cccc(C)c1NC(=O)CN1CCCC1=O
active: [9] 100 µM
inactive: [1] | [2] | [3] | [4] | [5] | [7] | [10]

CCC[N+](CCC)(CCC)CCC
inactive: [1] | [2] | [3] | [4] | [5] | [7] | [8] | [10] | [9]

O=C(O)COc1cc(Cl)c(Cl)cc1Cl
inactive: [1] | [2] | [3] | [4] | [5] | [7] | [9]
